Results from paper PMC7862700, “An all-to-all approach to the identification of sequence-specific readers for epigenetic DNA modifications on cytosine”.

Legend:
Test in all cases: DAPPL (digital affinity profiling via proximity ligation, sequencing); 10 mM Tris-HCl pH 7.5, 50 mM NaCl, 1 mM DTT, 4% glycerol, room temperature, 30 min; GST-TFs on glutathione beads, 16-mer random dsDNA library, 0.1% formaldehyde crosslink after washing; high values mean tight binding
FEV = biological target: T1, FEV (Homo sapiens, UniProt Q99581 1-238); settings: protein: recombinant; tags: N-terminal GST; dsDNA, one strand shown
T1 sequence: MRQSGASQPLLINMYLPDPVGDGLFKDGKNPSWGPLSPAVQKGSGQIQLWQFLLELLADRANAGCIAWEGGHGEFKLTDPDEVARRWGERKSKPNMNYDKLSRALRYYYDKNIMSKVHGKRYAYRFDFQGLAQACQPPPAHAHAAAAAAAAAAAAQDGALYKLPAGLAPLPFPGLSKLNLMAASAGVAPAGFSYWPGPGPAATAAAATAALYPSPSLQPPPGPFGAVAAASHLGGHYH
In short: (§1)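 Beads coated with glutathione captured GST-fused human transcription factors that had been expressed in yeast, and the factors were then given DNA barcodes and pooled with a tag-only sample. The pools were incubated with 200 nmole of a random double-stranded 16-mer DNA library in Tris/NaCl/DTT/glycerol buffer for 30 min at room temperature, washed, crosslinked with 0.1% formaldehyde and proximity-ligated with BsaI/T4 ligase at 37 °C for 1 h. PCR amplification and Illumina NextSeq500 sequencing came last. Binding signal is each hexamer's read frequency for a factor divided by its frequency for the tag-only sample.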

ETV5 = ETV5 (Homo sapiens, UniProt P41161 1-510); settings: protein: recombinant; tags: N-terminal GST; dsDNA, one strand shown
Sequence of ETV5 (P41161 whole entry): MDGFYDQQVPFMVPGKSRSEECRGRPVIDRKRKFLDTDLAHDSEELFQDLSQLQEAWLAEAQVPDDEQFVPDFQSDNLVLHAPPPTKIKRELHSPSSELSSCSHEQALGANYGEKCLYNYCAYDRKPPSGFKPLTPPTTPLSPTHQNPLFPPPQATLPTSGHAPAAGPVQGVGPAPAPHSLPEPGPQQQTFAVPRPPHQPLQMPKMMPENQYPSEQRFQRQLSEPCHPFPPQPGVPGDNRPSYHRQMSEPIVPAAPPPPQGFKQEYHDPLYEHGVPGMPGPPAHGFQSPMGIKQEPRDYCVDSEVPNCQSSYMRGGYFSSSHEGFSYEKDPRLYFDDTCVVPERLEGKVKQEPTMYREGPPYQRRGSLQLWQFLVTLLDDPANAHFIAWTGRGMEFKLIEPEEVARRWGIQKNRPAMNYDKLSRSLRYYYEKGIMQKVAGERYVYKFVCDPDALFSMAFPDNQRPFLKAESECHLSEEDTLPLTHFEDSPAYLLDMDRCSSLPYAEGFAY
In short: as §1

HSF1 = HSF1 (Homo sapiens, UniProt Q00613 1-529); settings: protein: recombinant; tags: N-terminal GST; chain copies: 3; dsDNA, one strand shown
Sequence of HSF1 (Q00613 whole entry): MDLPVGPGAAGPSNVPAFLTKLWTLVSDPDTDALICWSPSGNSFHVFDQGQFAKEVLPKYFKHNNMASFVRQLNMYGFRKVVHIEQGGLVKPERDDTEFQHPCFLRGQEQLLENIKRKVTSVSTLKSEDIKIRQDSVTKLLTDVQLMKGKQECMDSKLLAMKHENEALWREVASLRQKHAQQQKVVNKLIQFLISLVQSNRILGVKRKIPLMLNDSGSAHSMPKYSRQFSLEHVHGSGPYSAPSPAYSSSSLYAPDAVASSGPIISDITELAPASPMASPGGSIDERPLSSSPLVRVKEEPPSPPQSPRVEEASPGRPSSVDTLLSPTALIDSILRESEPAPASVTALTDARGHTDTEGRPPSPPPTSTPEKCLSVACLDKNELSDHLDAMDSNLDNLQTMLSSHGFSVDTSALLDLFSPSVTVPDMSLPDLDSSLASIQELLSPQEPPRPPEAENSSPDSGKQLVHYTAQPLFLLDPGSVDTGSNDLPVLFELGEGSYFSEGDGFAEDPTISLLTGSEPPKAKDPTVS
In short: as §1

SPIC = biological target: T2, SPIC (Homo sapiens, UniProt Q8N5J4 1-248); settings: protein: recombinant; tags: N-terminal GST; dsDNA, one strand shown
T2 sequence: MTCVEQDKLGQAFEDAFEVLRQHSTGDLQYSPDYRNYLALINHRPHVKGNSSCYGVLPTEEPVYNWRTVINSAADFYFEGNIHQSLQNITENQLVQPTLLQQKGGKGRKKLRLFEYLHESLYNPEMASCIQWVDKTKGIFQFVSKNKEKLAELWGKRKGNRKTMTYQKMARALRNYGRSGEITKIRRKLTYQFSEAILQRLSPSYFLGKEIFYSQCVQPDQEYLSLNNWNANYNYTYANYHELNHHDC
In short: as §1

ELF4 = ELF4 (Homo sapiens, UniProt Q99607 1-663); settings: protein: recombinant; tags: N-terminal GST; dsDNA, one strand shown
Sequence of ELF4 (Q99607 whole entry): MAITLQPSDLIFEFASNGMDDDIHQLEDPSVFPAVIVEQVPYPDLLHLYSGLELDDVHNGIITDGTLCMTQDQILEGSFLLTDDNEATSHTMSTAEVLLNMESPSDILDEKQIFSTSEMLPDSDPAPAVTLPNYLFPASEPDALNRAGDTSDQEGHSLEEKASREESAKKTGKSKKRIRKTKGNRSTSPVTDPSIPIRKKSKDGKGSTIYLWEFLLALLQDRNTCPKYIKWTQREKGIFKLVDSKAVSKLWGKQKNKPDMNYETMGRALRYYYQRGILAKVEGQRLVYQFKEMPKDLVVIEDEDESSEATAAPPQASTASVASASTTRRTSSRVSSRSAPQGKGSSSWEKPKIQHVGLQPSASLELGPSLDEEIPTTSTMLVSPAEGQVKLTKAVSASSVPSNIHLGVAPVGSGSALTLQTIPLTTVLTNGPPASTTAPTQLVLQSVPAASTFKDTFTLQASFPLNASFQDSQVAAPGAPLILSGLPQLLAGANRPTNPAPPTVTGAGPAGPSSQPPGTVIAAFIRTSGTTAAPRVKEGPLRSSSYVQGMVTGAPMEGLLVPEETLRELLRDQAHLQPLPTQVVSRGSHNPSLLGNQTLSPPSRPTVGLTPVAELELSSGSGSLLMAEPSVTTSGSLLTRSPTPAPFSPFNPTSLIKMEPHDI
In short: as §1

ELK4 = biological target: T3, ELK4 (Homo sapiens, UniProt P28324-2 1-405); settings: protein: recombinant; tags: N-terminal GST; dsDNA, one strand shown
T3 sequence: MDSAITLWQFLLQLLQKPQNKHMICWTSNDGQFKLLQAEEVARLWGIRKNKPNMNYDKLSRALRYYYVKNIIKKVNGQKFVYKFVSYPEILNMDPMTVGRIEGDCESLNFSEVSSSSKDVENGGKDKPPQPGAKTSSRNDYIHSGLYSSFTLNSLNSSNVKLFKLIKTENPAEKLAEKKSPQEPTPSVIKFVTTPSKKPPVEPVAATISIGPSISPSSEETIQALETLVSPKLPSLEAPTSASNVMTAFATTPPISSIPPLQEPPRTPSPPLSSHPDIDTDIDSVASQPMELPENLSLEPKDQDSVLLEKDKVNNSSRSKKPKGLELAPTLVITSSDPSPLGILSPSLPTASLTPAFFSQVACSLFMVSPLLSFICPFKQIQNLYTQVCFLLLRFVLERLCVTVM
In short: as §1

ETV2 = biological target: T4, ETV2 (Homo sapiens, UniProt O00321 1-342); settings: protein: recombinant; tags: N-terminal GST; dsDNA, one strand shown
T4 sequence: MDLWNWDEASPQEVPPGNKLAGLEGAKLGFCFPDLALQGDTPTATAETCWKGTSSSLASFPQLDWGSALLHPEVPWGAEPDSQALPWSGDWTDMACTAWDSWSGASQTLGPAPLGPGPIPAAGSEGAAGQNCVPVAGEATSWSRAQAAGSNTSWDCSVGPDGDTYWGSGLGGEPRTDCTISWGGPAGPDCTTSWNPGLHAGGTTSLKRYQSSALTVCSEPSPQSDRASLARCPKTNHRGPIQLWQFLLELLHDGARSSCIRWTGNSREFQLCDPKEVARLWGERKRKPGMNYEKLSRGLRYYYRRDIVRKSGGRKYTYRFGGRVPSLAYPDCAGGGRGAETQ
In short: as §1

ELF3 = biological target: T5, ELF3 (Homo sapiens, UniProt P78545 1-371); settings: protein: recombinant; tags: N-terminal GST; dsDNA, one strand shown
T5 sequence: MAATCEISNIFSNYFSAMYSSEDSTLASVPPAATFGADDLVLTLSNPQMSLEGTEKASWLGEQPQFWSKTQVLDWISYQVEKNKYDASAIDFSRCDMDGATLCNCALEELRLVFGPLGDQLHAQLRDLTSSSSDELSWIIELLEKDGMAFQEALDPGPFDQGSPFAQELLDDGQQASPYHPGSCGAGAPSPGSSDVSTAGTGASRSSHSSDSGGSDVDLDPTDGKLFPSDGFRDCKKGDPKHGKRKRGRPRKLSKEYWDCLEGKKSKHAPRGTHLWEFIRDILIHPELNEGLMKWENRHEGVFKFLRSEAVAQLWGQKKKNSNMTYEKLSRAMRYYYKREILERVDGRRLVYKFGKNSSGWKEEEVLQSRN
In short: as §1

CRX = CRX (Homo sapiens, UniProt O43186 1-299); settings: protein: recombinant; tags: N-terminal GST; dsDNA, one strand shown
Sequence of CRX (O43186 whole entry): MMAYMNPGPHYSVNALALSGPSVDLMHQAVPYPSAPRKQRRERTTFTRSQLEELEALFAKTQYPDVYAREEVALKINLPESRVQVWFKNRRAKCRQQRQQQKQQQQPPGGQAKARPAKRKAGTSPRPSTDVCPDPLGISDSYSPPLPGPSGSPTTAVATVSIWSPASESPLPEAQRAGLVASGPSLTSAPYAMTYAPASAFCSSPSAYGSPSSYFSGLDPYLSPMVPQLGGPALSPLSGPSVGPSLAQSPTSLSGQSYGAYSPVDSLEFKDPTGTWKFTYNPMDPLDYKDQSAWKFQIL
In short: as §1

ETV1 = ETV1 (Homo sapiens, UniProt P50549 1-477); settings: protein: recombinant; tags: N-terminal GST; dsDNA, one strand shown
Sequence of ETV1 (P50549 whole entry): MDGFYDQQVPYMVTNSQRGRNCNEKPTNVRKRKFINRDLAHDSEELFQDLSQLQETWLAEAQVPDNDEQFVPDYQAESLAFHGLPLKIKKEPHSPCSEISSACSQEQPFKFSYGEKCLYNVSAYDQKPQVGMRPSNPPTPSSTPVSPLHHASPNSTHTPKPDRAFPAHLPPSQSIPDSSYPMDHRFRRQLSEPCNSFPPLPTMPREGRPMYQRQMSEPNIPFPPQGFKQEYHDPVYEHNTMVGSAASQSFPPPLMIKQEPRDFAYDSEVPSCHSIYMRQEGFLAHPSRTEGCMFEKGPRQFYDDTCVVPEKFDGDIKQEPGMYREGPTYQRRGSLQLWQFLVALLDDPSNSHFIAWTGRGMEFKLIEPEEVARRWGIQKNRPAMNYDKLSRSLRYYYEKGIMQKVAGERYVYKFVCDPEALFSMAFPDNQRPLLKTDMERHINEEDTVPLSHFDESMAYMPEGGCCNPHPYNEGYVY
In short: as §1

ERF = biological target: T6, ERF (Homo sapiens, UniProt P50548 1-548); settings: protein: recombinant; tags: N-terminal GST; dsDNA, one strand shown
T6 sequence: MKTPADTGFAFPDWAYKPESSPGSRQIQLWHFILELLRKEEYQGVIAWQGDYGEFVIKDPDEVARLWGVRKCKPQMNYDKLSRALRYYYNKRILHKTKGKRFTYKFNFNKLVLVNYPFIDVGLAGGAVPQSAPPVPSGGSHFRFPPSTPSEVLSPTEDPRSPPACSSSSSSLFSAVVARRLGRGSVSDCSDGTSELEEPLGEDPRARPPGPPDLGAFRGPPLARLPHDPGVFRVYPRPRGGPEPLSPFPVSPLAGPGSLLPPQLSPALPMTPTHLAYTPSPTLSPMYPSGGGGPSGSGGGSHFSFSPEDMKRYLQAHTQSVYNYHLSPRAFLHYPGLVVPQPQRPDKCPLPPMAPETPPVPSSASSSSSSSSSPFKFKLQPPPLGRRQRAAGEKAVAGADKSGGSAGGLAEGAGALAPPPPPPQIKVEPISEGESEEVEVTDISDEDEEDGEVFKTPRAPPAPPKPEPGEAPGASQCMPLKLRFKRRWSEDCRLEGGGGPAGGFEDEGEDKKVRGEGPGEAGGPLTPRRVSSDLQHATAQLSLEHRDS
In short: as §1

ETV3L = biological target: T7, ETV3L (Homo sapiens, UniProt Q6ZN32 1-361); settings: protein: recombinant; tags: N-terminal GST; dsDNA, one strand shown
T7 sequence: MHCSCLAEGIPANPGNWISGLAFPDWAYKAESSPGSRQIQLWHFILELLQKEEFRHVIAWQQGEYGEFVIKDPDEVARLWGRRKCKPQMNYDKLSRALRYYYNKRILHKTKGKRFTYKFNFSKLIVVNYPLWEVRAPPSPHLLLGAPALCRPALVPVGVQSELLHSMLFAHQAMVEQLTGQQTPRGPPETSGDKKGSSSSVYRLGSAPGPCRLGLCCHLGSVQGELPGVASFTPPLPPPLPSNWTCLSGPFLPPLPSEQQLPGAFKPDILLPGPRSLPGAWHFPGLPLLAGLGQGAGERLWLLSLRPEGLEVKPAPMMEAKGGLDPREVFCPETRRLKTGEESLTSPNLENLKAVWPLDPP
In short: as §1

ETS2 = biological target: T8, ETS2 (Homo sapiens, UniProt P15036 1-469); settings: protein: recombinant; tags: N-terminal GST; dsDNA, one strand shown
T8 sequence: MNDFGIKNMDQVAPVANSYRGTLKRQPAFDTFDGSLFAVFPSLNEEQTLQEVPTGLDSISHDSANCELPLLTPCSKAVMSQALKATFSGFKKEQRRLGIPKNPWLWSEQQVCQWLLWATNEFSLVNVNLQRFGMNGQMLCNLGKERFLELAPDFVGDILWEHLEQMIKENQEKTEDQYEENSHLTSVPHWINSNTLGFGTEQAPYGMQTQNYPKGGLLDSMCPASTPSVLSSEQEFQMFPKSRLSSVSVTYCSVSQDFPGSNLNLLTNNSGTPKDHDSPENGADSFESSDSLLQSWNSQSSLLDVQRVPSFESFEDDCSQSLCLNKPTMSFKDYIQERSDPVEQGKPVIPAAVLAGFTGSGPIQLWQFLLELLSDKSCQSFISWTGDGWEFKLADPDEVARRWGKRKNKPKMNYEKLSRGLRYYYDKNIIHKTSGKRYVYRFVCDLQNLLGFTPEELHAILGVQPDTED
In short: as §1

SPDEF = biological target: T9, SPDEF (Homo sapiens, UniProt O95238 1-335); settings: protein: recombinant; tags: N-terminal GST; dsDNA, one strand shown
T9 sequence: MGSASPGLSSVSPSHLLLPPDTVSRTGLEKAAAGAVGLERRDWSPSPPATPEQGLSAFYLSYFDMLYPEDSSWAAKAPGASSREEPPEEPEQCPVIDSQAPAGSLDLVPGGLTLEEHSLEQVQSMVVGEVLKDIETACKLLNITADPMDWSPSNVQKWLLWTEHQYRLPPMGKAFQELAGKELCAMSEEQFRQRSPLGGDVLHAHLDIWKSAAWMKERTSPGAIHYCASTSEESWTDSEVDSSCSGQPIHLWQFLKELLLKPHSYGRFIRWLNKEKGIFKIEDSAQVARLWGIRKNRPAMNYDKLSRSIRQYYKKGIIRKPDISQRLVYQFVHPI
In short: as §1

ETV7 = biological target: T10, ETV7 (Homo sapiens, UniProt Q9Y603 1-341); settings: protein: recombinant; tags: N-terminal GST; dsDNA, one strand shown
T10 sequence: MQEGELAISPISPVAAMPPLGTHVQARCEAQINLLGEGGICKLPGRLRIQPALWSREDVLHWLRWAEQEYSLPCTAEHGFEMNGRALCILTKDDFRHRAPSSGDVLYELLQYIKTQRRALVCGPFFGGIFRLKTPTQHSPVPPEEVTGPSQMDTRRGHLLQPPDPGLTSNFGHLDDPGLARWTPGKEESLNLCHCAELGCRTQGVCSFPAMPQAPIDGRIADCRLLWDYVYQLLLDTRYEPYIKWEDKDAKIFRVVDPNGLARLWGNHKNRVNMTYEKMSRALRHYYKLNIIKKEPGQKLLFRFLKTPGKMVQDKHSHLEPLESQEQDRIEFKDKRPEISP
In short: as §1

ELF5 = biological target: T11, ELF5 (Homo sapiens, UniProt Q9UKW6-2 1-255); settings: protein: recombinant; tags: N-terminal GST; dsDNA, one strand shown
T11 sequence: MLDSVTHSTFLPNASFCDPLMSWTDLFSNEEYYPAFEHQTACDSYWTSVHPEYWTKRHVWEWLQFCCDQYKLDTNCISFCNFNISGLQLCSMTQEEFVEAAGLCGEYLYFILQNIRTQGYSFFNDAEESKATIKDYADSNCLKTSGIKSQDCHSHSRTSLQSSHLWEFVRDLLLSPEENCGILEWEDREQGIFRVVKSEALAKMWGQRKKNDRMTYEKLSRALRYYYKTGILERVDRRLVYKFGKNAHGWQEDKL
In short: as §1

ETV3 = biological target: T12, ETV3 (Homo sapiens, UniProt P41162-2 1-143); settings: protein: recombinant; tags: N-terminal GST; dsDNA, one strand shown
T12 sequence: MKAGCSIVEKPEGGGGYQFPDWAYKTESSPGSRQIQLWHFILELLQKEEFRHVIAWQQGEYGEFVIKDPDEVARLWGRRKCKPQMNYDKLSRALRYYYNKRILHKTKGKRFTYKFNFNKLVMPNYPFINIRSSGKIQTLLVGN
In short: as §1

ETV6 = ETV6 (Homo sapiens, UniProt P41212 1-452); settings: protein: recombinant; tags: N-terminal GST; dsDNA, one strand shown
Sequence of ETV6 (P41212 whole entry): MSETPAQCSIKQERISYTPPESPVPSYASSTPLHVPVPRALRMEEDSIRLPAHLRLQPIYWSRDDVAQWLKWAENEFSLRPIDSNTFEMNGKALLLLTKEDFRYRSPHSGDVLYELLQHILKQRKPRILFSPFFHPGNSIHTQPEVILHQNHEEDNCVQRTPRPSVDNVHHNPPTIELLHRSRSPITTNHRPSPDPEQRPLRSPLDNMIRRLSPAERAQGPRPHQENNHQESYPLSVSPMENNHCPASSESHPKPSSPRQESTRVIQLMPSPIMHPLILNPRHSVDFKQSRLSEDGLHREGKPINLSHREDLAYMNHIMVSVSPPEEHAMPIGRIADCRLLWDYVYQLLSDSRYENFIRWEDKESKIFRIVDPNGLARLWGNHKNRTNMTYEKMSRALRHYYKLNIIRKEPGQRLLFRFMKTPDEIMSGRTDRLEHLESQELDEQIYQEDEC
In short: as §1

Question: What does the source list for AAAGAT?
Answer: binding signal (FEV): 1.15 fold enrichment (6-mer frequency, TF over GST control); binding signal (ETV5): 1.25 fold enrichment (6-mer frequency, TF over GST control); binding signal (HSF1): 1.67 fold enrichment (6-mer frequency, TF over GST control); binding signal (SPIC): 1.22 fold enrichment (6-mer frequency, TF over GST control); binding signal (ELF4): 1.24 fold enrichment (6-mer frequency, TF over GST control); binding signal (ELK4): 1.24 fold enrichment (6-mer frequency, TF over GST control); binding signal (ETV2): 1.17 fold enrichment (6-mer frequency, TF over GST control); binding signal (ELF3): 1.16 fold enrichment (6-mer frequency, TF over GST control); binding signal (CRX): 1.75 fold enrichment (6-mer frequency, TF over GST control); binding signal (ETV1): 1.27 fold enrichment (6-mer frequency, TF over GST control); binding signal (ERF): 1.24 fold enrichment (6-mer frequency, TF over GST control); binding signal (ETV3L): 1.17 fold enrichment (6-mer frequency, TF over GST control); binding signal (ETS2): 1.16 fold enrichment (6-mer frequency, TF over GST control); binding signal (SPDEF): 1.23 fold enrichment (6-mer frequency, TF over GST control); binding signal (ETV7): 1.12 fold enrichment (6-mer frequency, TF over GST control); binding signal (ELF5): 1.15 fold enrichment (6-mer frequency, TF over GST control); binding signal (ETV3): 1.28 fold enrichment (6-mer frequency, TF over GST control); binding signal (ETV6): 1.17 fold enrichment (6-mer frequency, TF over GST control)
